A short description of experiment [1]: qHTS assay to identify small molecule agonists of the vitamin D receptor (VDR) signaling pathway - cell viability counter screen (AID 743224). Further: nearly all actives have a fitted effect of over 50% in size. Further: potency means the concentration at half of the fitted maximal effect. In a few lines:
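Cells: VDR-bla, 2,000/well, settled 4 h. Treatment: compounds in DMSO, 16 h, 37C/5% CO2. Readout: CellTiter-Glo luminescence after 30 min RT.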
A general note: In qHTS, concentration-response curves come from the screen itself.

Experiment [2] in a line: qHTS assay to identify small molecule antagonists of the vitamin D receptor (VDR) signaling pathway - cell viability counter screen (AID 743225). Further: nearly all actives have a fitted effect of over 50% in size. Further: potency means the concentration at half of the fitted maximal effect. A digest of the protocol:
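Compounds were pinned onto VDR-bla HEK 293T cells together with 1-alpha,25-dihydroxyvitamin D3 at 3 nM final. After 16 h at 37C and 5% CO2 plus the reporter readout, cell viability was measured by CellTiter-Glo luminescence (30 min, room temperature).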

Experiment [3] in a line: qHTS assay to identify small molecule agonists of the NFkB signaling pathway (AID 1159509; active means well fitted curve in the direction sought with a large enough effect in the signal ratio in the repeat runs, not every such curve was filed as active; the % refers to the signal ratio; further: series mostly up to about 61 µM). In a few lines:
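Readout: FRET fluorescence, 405 nm excitation, 460/530 nm emission; beta-lactamase expression disrupts FRET. Cells: ME-180 stably carrying NF-kB-driven bla reporter. Compound exposure 5 hr, 37 C, 5% CO2.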

Experiment [4] is described as follows: qHTS assay to identify small molecule agonists of the NFkB signaling pathway - cell viability counter screen (AID 1159515; calls by dose curve; further: nearly all actives have a fitted effect of over 55% in size; further: potency means the concentration at half of the fitted maximal effect). A digest of the protocol:
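Cells are seeded (2,000 NFkB-bla ME-180 per well), rested overnight, and dosed with DMSO-dissolved compounds for 5 hr at 37 C. Viability is then read by CellTiter-Glo luminescence after 30 min at room temperature.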

Experiment [5] is described as follows: qHTS assay to identify small molecule agonists of the endoplasmic reticulum stress response signaling pathway (AID 1159516; active means well fitted activation curve with a large enough effect in the signal ratio in the repeat runs, not every such curve was filed as active; the % refers to the signal ratio). A digest of the protocol: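 Cells are seeded at 1,500 per well and incubated overnight. Compounds in DMSO are added for 5 hr at 37 C, then beta-lactamase FRET substrate for 2 hr at room temperature, and fluorescence at 460 and 530 nm is measured.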

The nature of experiment [6]: qHTS assay to identify small molecule agonists of the endoplasmic reticulum stress response signaling pathway - cell viability counter screen (AID 1159517; calls by dose curve;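 further: HeLa cells carrying an ER stress response element beta-lactamase reporter; series mostly up to about 61 µM; nearly all actives have a fitted effect of over 50% in size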). In a few lines:
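Cytotoxicity of test compounds toward ESRE-bla HeLa cells was assessed after 5 hr exposure. The luminescent CellTiter-Glo signal was measured 30 min after reagent addition.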

The nature of experiment [7]: qHTS assay to identify small molecule antagonists of the retinoid-related orphan receptor gamma (ROR-gamma) signaling pathway - cell viability counter screen (AID 1159520). Further: nearly all actives have a fitted effect of over 50% in size. Further: potency means the concentration at half of the fitted maximal effect. In a few lines: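 Tet-on ROR gamma CHO cells (1,000/well) were plated 4 hr, given compounds in DMSO for 2 hr at 37 C, then induced with 1 uM final doxycycline for 16 hr. Viability was read as ATP by CellTiter-Glo luminescence after 30 min.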

For experiment [8], the target named is Nuclear receptor ROR-gamma (Homo sapiens) (UniProt P51449). Nature of the experiment: qHTS assay to identify small molecule antagonists of the retinoid-related orphan receptor gamma (ROR-gamma) signaling pathway (AID 1159521; further: nearly all actives have a fitted effect of over 50% in size; further: potency means the concentration at half of the fitted maximal effect). A digest of the protocol: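 Test compounds were applied to Tet-on RORγ CHO cells 2 h ahead of doxycycline hyclate (1 uM final). Luciferase reporter activity was quantified by luminescence after 16 h at 37 C and 5% CO2.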

The nature of experiment [9]: qHTS assay to identify small molecule agonists of the AP-1 signaling pathway - cell viability counter screen (AID 1159525; calls by dose curve; further: nearly all actives have a fitted effect of over 55% in size). A digest of the protocol: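 Each titration point was normalised to DMSO and tetra n-octyl ammonium bromide controls. The read was Cell Titer Glo luminescence after 30 min at RT, following 5 h compound exposure of ME-180 AP-1-bla cells at 37 °C.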

A short description of experiment [10]: qHTS assay to identify small molecule agonists of the AP-1 signaling pathway (AID 1159526; calls by dose curve).
Experiment [11] addresses Retinoic acid receptor RXR-alpha (Homo sapiens) (UniProt P19793). Nature of the experiment: qHTS assay to identify small molecule agonists of the RXR signaling pathway (AID 1159527; calls by dose curve; further: nearly all actives have a fitted effect of over 35% in size). In a few lines:
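Using 9-cis retinoic acid as the reference agonist, chemicals were tested in HEK 293T cells […] for 16 hr; substrate loading lasted 2 hr at room temperature.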

The nature of experiment [12]: qHTS assay to identify small molecule agonists of the RXR signaling pathway - cell viability counter screen (AID 1159529). Further: nearly all actives have a fitted effect of over 50% in size. Further: potency means the concentration at half of the fitted maximal effect. In a few lines:
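Compounds dissolved in DMSO were pinned onto HEK 293T cells carrying a beta-lactamase reporter under RXR-alpha control and incubated 16 hr. Cytotoxicity was then quantified by CellTiter-Glo luminescence.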

A short description of experiment [13]: qHTS assay to identify small molecule antagonists of the retinoid acid receptor (RAR) signaling pathway - cell viability counter screen (AID 1159551). Further: nearly all actives have a fitted effect of over 35% in size. In a few lines:
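Cells (C3RL4) are plated, incubated overnight, dosed with compound in DMSO, then given retinol at 1 uM final. After 6 h at 37 C, CellTiter-Glo is added and luminescence read following 30 min at room temperature.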

Experiment [14] in a line: qHTS assay to identify small molecule antagonists of the retinoic acid receptor (RAR) signaling pathway (AID 1159552; further: nearly all actives have a fitted effect of over 50% in size). In a few lines:
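Test chemicals and DMSO controls were pin-transferred onto C3RL4 cells a day after seeding; retinol (1 uM final) followed at once. Luminescent reporter output was quantified after 6 hr of co-incubation and 30 min with detection reagent.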

Experiment [15] can be described thus: qHTS assay to identify small molecule agonists of the retinoic acid receptor (RAR) signaling pathway (AID 1159553). Further: potency means the concentration at half of the fitted maximal effect. A digest of the protocol:
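Seed C3RL4 reporter cells at 1,000 per well and incubate overnight at 37 C. Add compounds in DMSO, incubate 6 hr. Add luciferase reagent, wait 30 min at room temperature, read luminescence.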

A short description of experiment [16]: qHTS assay to identify small molecule antagonists of the estrogen related receptor (ERR) signaling pathway - cell viability counter screen (AID 1224818). Further: series mostly up to about 46 µM. A digest of the protocol:
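ERR cells, 2,000/well; 6 h settle at 37 C/5% CO2; compound pin transfer (DMSO); 17.5 h at 37 C; CellTiter-Fluor, 30 min, fluorescence read.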

Experiment [17] can be described thus: qHTS assay to identify small molecule antagonists of the estrogen related receptor signaling pathway with the pleiotropic PPARgamma coactivator (PGC) cell viability counter screen (AID 1224822;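 further: series mostly up to about 46 µM; viability read after 17.5 h compound exposure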). In a few lines: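 Multiplexed viability counter screen run in PGC/ERR cells treated with compounds for 17.5 h at 37 C; live-cell protease signal measured by CellTiter-Fluor fluorescence.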

Molecules are shown by their SMILES. “And” between values parts separate entries of the source, which are not always exact repeats. Equal entries are not always repeated. Records with an inconclusive call do not appear. A structure can be active in one record and inactive in another. The source made the active and inactive calls. Unless noted, the call rests on the fitted dose curve; in most records, active means well fitted curve in the direction sought with a large enough effect in the repeat runs; inconclusive means weak or mixed curves; inactive means no such curve, though single readings can be large; an effect the other way counts as inactive or inconclusive.

Chain of Retinoic acid receptor RXR-alpha (Homo sapiens) (P19793 whole entry, looked up): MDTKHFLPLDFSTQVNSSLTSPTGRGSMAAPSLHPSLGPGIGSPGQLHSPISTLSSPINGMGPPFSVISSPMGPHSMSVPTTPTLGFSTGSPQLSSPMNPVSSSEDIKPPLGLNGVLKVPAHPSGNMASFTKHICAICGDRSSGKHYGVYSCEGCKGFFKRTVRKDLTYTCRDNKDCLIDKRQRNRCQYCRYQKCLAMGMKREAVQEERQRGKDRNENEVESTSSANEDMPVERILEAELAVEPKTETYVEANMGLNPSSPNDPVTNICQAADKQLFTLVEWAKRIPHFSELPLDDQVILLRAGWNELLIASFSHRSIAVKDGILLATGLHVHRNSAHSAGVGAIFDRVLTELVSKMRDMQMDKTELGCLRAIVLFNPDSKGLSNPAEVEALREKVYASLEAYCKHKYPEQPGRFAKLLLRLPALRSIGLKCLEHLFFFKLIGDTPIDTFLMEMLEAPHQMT

As to `CCC(C)CO` (stereo not given), the Potency result in experiment [1], in experiment [2], in experiment [4], in experiment [5], in experiment [6] and in experiment [7] was “inactive” in each case. For the same compound, the Potency entry in experiment [8], in experiment [9], in experiment [11], in [12], in experiment [13] and in [14] was “inactive” each time. Also, the compound was called inactive in experiment [3] and in [10].
Take `Nc1ccc(S(=O)(=O)Nc2cnc3ccccc3n2)cc1`: the Potency entry in experiment [1], in experiment [2], in experiment [4], in experiment [5], in [6] and in experiment [7] was “inactive” in each case. In addition, the Potency result in experiment [8], in experiment [9], in [11], in [12] and in experiment [13] was “inactive” each time. The outcome in [3] and in experiment [10] was inactive.
On to `CCC(C)OC(=O)c1ccc(O)cc1` (stereo not given), for which the Potency result in experiment [1], in [4], in experiment [5], in [6], in experiment [7] and in [8] was “inactive” each time. Further, the Potency result in [9], in experiment [11], in [12], in experiment [13] and in experiment [14] was “inactive” throughout. The call in experiment [3] and in experiment [10] was inactive. For the same compound, the Potency in experiment [15] is 61.1 µM (active).
As to `C[Si](C)(C)O[Si](C)(C)C`, the Potency result in experiment [1], in experiment [2], in experiment [4], in experiment [5], in experiment [6] and in experiment [7] was “inactive” each time. Moreover, the Potency result in experiment [8], in experiment [9], in experiment [11], in experiment [12], in [13] and in [14] was “inactive” throughout. Also, the Potency entry in [15] was “inactive”. Further, the compound was called inactive in experiment [3] and in experiment [10].
Turning to `NC=O`, the Potency entry in experiment [1], in experiment [2], in [4], in [5], in experiment [6] and in experiment [7] was “inactive” in each case. Further, the Potency entry in [8], in experiment [9], in experiment [11], in experiment [12], in experiment [13] and in experiment [14] was “inactive” each time. Also, in [15], the Potency result is “inactive”. Moreover, the result in [3] and in experiment [10] was inactive.
`O=C(c1ccc(OCCN2CCCCC2)cc1)c1c(-c2ccc(O)cc2)sc2cc(O)ccc12`: the Potency in experiment [1] is 55 µM (active) and 21.9 µM (active) and 33.5 µM (active); in experiment [2], 17.4 µM (active); in [4], 55 µM (active) and 54.9 µM (active) and inactive; in experiment [7], 61.2 µM (active) and inactive; in experiment [8] it was 13.7 µM (active) and 19.3 µM (active); in [12], 27.5 µM (active) and 23.9 µM (active). Further, the compound was called inactive in experiment [3] and in [10]. Further, the Potency result in [5], in experiment [6], in experiment [9] and in [13] was “inactive” in each case.
On to `CC(=O)O[C@]1(C(C)=O)CC[C@H]2[C@@H]3C=C(Cl)C4=CC(=O)[C@@H]5C[C@@H]5[C@]4(C)[C@H]3CC[C@@]21C`, for which the Potency in experiment [1] is 48.9 µM (active) and inactive. Moreover, the Potency entry in experiment [2], in experiment [4], in [5], in experiment [6], in experiment [7] and in experiment [9] was “inactive” throughout. Besides, the Potency result in experiment [12], in experiment [13], in experiment [16] and in experiment [17] was “inactive” throughout. Also, the compound was classed as inactive in experiment [3] and in experiment [10].
On to `c1ccc2c(c1)Oc1ccccc1S2`, for which the Potency result in experiment [1], in experiment [4], in experiment [5], in experiment [6], in experiment [7] and in experiment [8] was “inactive” each time. Further, the Potency entry in experiment [9], in experiment [11], in experiment [12] and in experiment [13] was “inactive” throughout. Moreover, the call in [3] was inactive.
Take `O=CCc1ccccc1`: the Potency result in [1], in [2], in [4], in experiment [5], in experiment [6] and in experiment [8] was “inactive” in each case. The Potency entry in experiment [9], in experiment [11], in [12], in experiment [13] and in experiment [14] was “inactive” throughout. In addition, the call in [3] and in experiment [10] was inactive.
